Screening results as filed in PubChem BioAssay.
CBFb RUNX1 block: inhibitors of human CBF-beta and RUNX1 interaction; 230,000 tested, under 10 active; AlphaScreen CBFb-His/RUNX1-biotin binding, biochemical; AID 1477; Potency, µM (highest dose often 59.8 µM), most hits filed as inhibitors; Q01196+Q13951
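CBFb-His/RUNX1-biotin, 30 nM each, preincubated 20 min RT; compound 15 min RT; Ni + streptavidin beads 50 ng each, 90 min RT; AlphaScreen read.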
Gal4-VP16 FLuc: counter-screen for ROR gamma inhibitors: Gal4-VP16 reporter; hit rate 3.5% among 310,000; Potency, µM (top dose mostly 53.6 µM), most hits filed as inhibitors; AID 2546; Drosophila S2 Gal4-VP16 UAS-luciferase, luminescence, 20 h;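 also: Gal4-VP16 expression switched on by copper sulfate through the metallothionein promoter; nearly all actives have a fitted effect of over 50% in size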
Six1-Eya2 inh: blocks human Six1 binding to Eya2; Q15475+O00167; AlphaScreen GST-Six1/His-Eya2 binding, biochemical; stronger effect = lower value; activity change, % (concentration not given with the values); hit rate 0.56% among 360,000; AID 651725; in the data active = activity change below about -65%; inconclusive = mostly about -30% to -63%
Target sequence (O00167 whole entry, looked up): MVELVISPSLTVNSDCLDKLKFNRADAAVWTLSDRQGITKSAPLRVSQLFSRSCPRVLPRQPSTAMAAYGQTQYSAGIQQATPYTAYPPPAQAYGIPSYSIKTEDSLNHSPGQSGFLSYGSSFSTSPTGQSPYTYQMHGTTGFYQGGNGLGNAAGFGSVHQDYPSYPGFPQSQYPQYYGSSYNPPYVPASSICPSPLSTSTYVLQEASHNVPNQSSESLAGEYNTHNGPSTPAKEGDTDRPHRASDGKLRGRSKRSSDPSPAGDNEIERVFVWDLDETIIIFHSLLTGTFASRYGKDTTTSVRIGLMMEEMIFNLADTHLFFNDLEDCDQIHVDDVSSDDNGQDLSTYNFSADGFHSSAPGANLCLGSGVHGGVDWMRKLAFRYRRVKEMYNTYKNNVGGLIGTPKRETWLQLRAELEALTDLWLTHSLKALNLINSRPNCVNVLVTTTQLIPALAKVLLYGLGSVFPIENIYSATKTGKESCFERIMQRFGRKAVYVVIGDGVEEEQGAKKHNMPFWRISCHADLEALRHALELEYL
Target sequence (Q15475 whole entry, looked up): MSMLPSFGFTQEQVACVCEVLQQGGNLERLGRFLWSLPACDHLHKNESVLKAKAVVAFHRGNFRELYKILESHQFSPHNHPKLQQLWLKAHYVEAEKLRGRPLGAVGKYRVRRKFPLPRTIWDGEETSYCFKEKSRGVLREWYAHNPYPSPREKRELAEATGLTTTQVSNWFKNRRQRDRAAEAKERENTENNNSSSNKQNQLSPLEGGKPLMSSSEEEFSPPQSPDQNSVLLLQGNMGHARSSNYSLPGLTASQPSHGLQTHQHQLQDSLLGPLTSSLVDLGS
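GST-Six1 + His-Eya2 (5X stock: 250/500 nM); Tris pH 8.0, 300 mM NaCl, 0.05% BSA, 0.02% Tween 20; GSH donor/Ni acceptor beads; 1 h 37 °C dark; AlphaScreen readout.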
MBNL1 CUG block: blocks human MBNL1 binding to CUG repeat RNA; Q9NR56; hit rate 0.036% among 280,000; TR-FRET MBNL1-His/biotin-(CUG)12 binding, 665/545 ratio; Potency, µM (top dose mostly 57.5 µM), usual class: inhibitors; active = well fitted inhibition curve with a large enough effect in the signal ratio, with a control signal flat, not every such curve was filed as active; inconclusive = small, poorly fitted or top-dose-only effect, or effect the other way, or a change in a side signal; inactive = no such curve, though single readings can be large or run the other way; the % refers to the signal ratio
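His-tagged MBNL1 binding to biotinylated (CUG)12 RNA was measured by TR-FRET using terbium anti-His antibody (0.055 ng/ul final) and streptavidin-XL665 (5 nM final). Compounds were titrated 92 nM to 58 uM; 60 min at room temperature.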
RORg inh: ROR gamma (mouse) transcription inhibition; AID 2551; P51450; Drosophila S2 Gal4-RORgamma UAS-luciferase reporter, 20 h; Potency, µM (top dose mostly 53.6 µM), hits mostly inhibitors; hit rate 5.4% among 310,000; also: nearly all actives have a fitted effect of over 60% in size
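Drosophila Schneider cells stably carrying a metallothionein-driven Gal4 DBD–ROR gamma fusion and a UAS-Photinus luciferase reporter were exposed to compound for 1 hr, then induced with copper sulfate (700 uM final) for 20 hr at ambient temperature before luminescence reading.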
CtBP-E1A inh: blocks the CtBP interaction with E1A; AID 651724; activity change, % (concentration not given with the values); AlphaScreen GST-E1A/His-CtBP binding, 1536-well; stronger effect = lower value; hit rate 0.49% among 340,000; in the data active = activity change below about -65%; inconclusive = mostly about -30% to -63%
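Steps: dispense buffer (Tris pH 8.0, NaCl 300 mM, TCEP 1 mM, BSA, Tween 20); add 5X protein mix (GST-E1A, His-CtBP, 125 nM each); pin 23 nL compound; 2 h at 37 °C, dark; add 5X beads (50 ug/mL); 1 h; read.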
A number is an active result; i = inactive; ? = inconclusive; nt = no result given; [ ] = remark or other dose. Sampled rows, rich in hits. Any-hit rate of the full collection: about 5.5%. Unless noted, calls follow the shape of the dose curve; as a rule, active = well fitted curve in the direction sought with a large enough effect; inconclusive = small, poorly fitted or top-dose-only effect, or another doubt; inactive = no such curve, though single readings can be large; an effect the other way counts as inactive or inconclusive.

SMILES	CBFb RUNX1 block	Gal4-VP16 FLuc	Six1-Eya2 inh	MBNL1 CUG block	RORg inh	CtBP-E1A inh
NS(=O)(=O)c1ccc(CNc2ncnc3sccc23)cc1	nt	i	i	i	i	i
O=C(CCc1ccccc1)NC(=S)NCc1ccco1	i	?	i	i	7.9µM	i
COc1ccc(-c2nnc(-c3ccccc3O)o2)cc1	nt	13µM	i	i	?	i
Nc1ccc(C(=O)N2N=C(c3ccccc3)CC2(O)C(F)(F)F)cc1 (centres undefined)	nt	i	i	i	10µM	i
Cc1ccc(-c2nnc(NC(=O)C3=COCCO3)o2)c(C)c1	nt	nt	i	nt	nt	?
O=C(Oc1ccccc1)N1CCN(C(=O)c2ccco2)CC1	nt	i	i	i	i	i
CC1=NN(C(N)=S)C(=O)C1N=Nc1ccc(O)cc1 (centres undefined)	i	?	?	?	3.98µM	nt
COc1ccc(C(=O)NCCc2c[nH]c3ccc(OC)cc23)cc1	nt	i	i	i	i	i
CC1CCCN(C(=O)COC(=O)C2CCN(S(=O)(=O)c3c(Cl)cccc3Cl)CC2)C1 (centres undefined)	nt	nt	i	nt	nt	i
O=c1onc(-c2ccccc2)n1Cc1ccc([N+](=O)[O-])cc1	nt	nt	i	nt	nt	i
CCc1cc(C(=O)NNC(=S)NC2CCCCC2)cs1	nt	10µM	i	i	2.2µM	i
CC(=O)Nc1nc2ccccc2n1CCOc1ccccc1	i	i	i	i	i	i
CCNS(=O)(=O)c1ccc(CCC(=O)N2CCCC2)cc1	nt	i	i	i	i[1.91 µM]	i
CCC1=C[C@@H]2CN(C1)Cc1c([nH]c3ccccc13)[C@@](C(=O)OC)(c1cc3c(cc1OC)N(C)[C@H]1[C@@](O)(C(=O)OC)[C@H](OC(C)=O)[C@]4(CC)C=CCN5CC[C@]31[C@@H]54)C2	i	i	nt	nt	i	nt
C/C(=N\NC(=O)c1ccccc1-n1cccc1)c1ccccn1	nt	nt	-92	nt	nt	?
COCc1ccc(C(=O)N2CCCC(Nc3ccc(F)c(F)c3)C2)s1 (centres undefined)	nt	i	i	i	i	i
CC(=O)Nc1ccc(N2C(=O)CC(Sc3nc4ccccc4s3)C2=O)cc1 (centres undefined)	i	i[10 µM]	i	i	2.2µM	nt
COc1ccc(C(=O)O)cc1S(=O)(=O)NC(C)C12CC3CC(CC(C3)C1)C2 (centres undefined)	nt	nt	i	nt	nt	i
COc1ccc(/C=C\C(=O)NCC(=O)N/N=C/c2ccc(O)cc2O)cc1	i	i	-88	?	i	i
COc1cc2cc(CCOC(=O)c3ccc(C#N)cc3)oc(=O)c2cc1OC	nt	nt	i	nt	nt	i
COCCn1c(=O)c(CCc2ccccc2)nc2cnc(N3CCOCC3)nc21	nt	i	nt	nt	i	nt
COC(=O)c1cc(O)cc(OC)c1C(=O)c1c(O)cc(C)cc1O	?	?	i	i	i	i
CC(=Nc1ccccc1O)c1sc2ccccc2c1O	i	?	i	?	2µM	i
O=C1NC[C@H](CCCCN2C[C@@H](Cc3ccccc3)N(CCC3CCCCC3)C(=O)C2=O)N(CCC2CCCCC2)C1=O	nt	nt	i	nt	nt	i
CN(Cc1ccccc1)C(=O)c1ncn2c1C(=O)N(C)CC2	nt	nt	i	nt	nt	i
SMILES	CBFb RUNX1 block	Gal4-VP16 FLuc	Six1-Eya2 inh	MBNL1 CUG block	RORg inh	CtBP-E1A inh
O=C(Nc1cc(Cl)ccc1-n1cncn1)c1cccs1	nt	nt	i	nt	nt	i
O=C(NC(=S)NNC(=O)[C@H]1C[C@@H]1c1ccccc1)c1cccc(F)c1	i	?	i	i	11µM	i
Cc1cc(-c2n[nH]c(=S)n2/N=C/c2ccccc2[N+](=O)[O-])n[nH]1	i	?	i	?	i	i
Cc1cc(C)c2ccc(NN)nc2c1O	i	10µM	?	i	6.31µM	?
COC(=O)/C(=C/c1c[nH]c2ccccc12)[N+](=O)[O-]	i	20µM	i	i	?	i
Oc1cccc(/C=N/Nc2cccc3cccnc23)c1	i	?	i	?	7.1µM	i
Nc1ccc(C(=O)NC2CCSc3ccccc32)cc1[N+](=O)[O-] (centres undefined)	nt	7.9µM	i	i	?	i
O=C(O)c1ccccc1C(=O)c1ccc(F)c(F)c1	nt	nt	i	nt	nt	i
NNc1nnc(-c2ccccc2)c(-c2ccccc2)n1	i	?	i	?	11µM	i
CC1(C(=O)NS(=O)(=O)c2ccc(F)cc2F)CCN1C(=O)c1ccccc1 (centres undefined)	nt	nt	i	nt	nt	i
Cc1ccc(NC(=S)NC2CCCC2)cc1C	i	3.5µM	i	i	2.8µM	i
CC(C)C[C@H](NC(=O)c1nc[nH]c1C(=O)N[C@@H](CCCCN)C(=O)OC(C)(C)C)C(=O)OC(C)(C)C	nt	nt	i	nt	nt	nt
Fc1ccccc1/C=N/Nc1nc(-c2ccccn2)nc2ccccc12	i	0.5µM	nt	i	0.25µM	nt
CCCC1NC(=O)c2cccnc2-n2c1nc1ccc(C)cc1c2=O (centres undefined)	nt	nt	i	nt	nt	i
CC(C)Nc1nc(Oc2ccc(Cl)cc2Cl)cc(C(F)(F)F)n1	i	?	i	i	25.1µM	i
O=C1CC(c2ccccc2)n2nc(NC(=O)c3ccccc3)nc2N1 (centres undefined)	i	?	i	i	i	i
COc1cccc(NC(=O)c2cc3cccc(OC)c3o/c2=N\O)c1	nt	i	nt	i	i	nt
N/C(=N\OC(=O)c1ccc([N+](=O)[O-])cc1Cl)c1ccccn1	nt	11.2µM	i	?	10µM	i
O=C(/C=C/c1ccco1)NC(=S)Nc1ccccc1N1CCCC1	i	?	?	?	?	?
CC(=O)c1ccc(N/C=C\C(=O)c2ccc(C)cc2)cc1	i	i	i	i	i	i
O=C(O)/C=C/c1cn(Cc2ccccc2)nc1-c1ccccc1	i	i	i	i	i	i
O=C(O)c1ccccc1-c1ccc(/C=c2\sc3nc4cc(Br)cnc4n3c2=O)o1	nt	i	-81	?	i	?
C/C(=N/Nc1ccccc1[N+](=O)[O-])c1ccc([N+](=O)[O-])cc1	nt	i	i	i	i	nt
Cc1cc(Nc2ccccc2)n(-c2nc3ccccc3[nH]2)n1	i	3.55µM	i	i	1.58µM	i
CC(C)c1ccc(S(=O)(=O)/N=C2/C=C(Sc3ncn[nH]3)C(=O)c3ccccc32)cc1	i	i	i	?	?	i
SMILES	CBFb RUNX1 block	Gal4-VP16 FLuc	Six1-Eya2 inh	MBNL1 CUG block	RORg inh	CtBP-E1A inh
CCOc1ccc(C(=O)Nc2nnc(C3=COCCO3)o2)cc1	nt	1µM	?	i	2.51µM	?
CCOC(=O)c1oc2ccc(/C=N/O)c(Cl)c2c1C	i	3.2µM	i	i	0.56µM	i
Cc1ccc(O)c(NC(=S)NC(=O)Cc2ccc(Cl)cc2)c1	nt	11.2µM	i	i	12.6µM	i
CC1CCC(C(C)C)C(OC(=O)COC(=O)c2ccc(N)cc2)C1 (centres undefined)	i	15.8µM	i	i	i	i
Cc1nc2sccn2c1-c1csc(NCc2ccccc2)n1	i	1µM	i	i	?	i
O=C(/C=C/c1ccccc1Cl)Nc1ccccc1	i	?	i	i	2µM	i
O=C(N/N=C/C1CC=CCC1)c1ccccc1O (centres undefined)	i	?	i	i	11µM	i
CCOC(=O)Cn1c(=NC(=O)c2cc(-c3cccs3)nc3ccccc23)sc2cc(S(N)(=O)=O)ccc21	i	11µM	i	i	16µM	i
